# TDP1 cell noCPT = qHTS for Inhibitors of human tyrosyl-DNA phosphodiesterase 1 (TDP1): qHTS in cells in absence of CPT. DT40 Tdp1-/- hTDP1 cells, no CPT, ATP luminescence, 48 h. 420,000 compounds, 15% hits. Potency, µM (series often up to 46.2 µM), hits mostly inhibitors; note: nearly all actives have a fitted effect of over 55% in size
#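 Growth kinetics read by CellTiter-Glo luminescence after ≥48 hr at 37 °C. Cells: DT40 Tdp1-/- stably carrying human TDP1, 400 per well, compound exposure in the absence of CPT (DMSO vehicle).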
# HT1080 IDH1KD tx = qHTS for induction of synthetic lethality in tumor cells producing 2HG: qHTS for the HT-1080-IDH1KD cell line | 360,000 compounds, 2% hits | HT-1080 IDH1 knockdown viability, ATP luminescence, 48 h | Potency, µM (titrated, usually from 46.1 µM), most hits filed as cytotoxic
#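 Cytotoxicity counter-line: IDH1KD HT-1080, 48 h, CellTiter-Glo. Curves classed by r2, magnitude and activity.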
# HT1080-NT tox = qHTS for induction of synthetic lethality in tumor cells producing 2HG: qHTS for the HT-1080-NT fibrosarcoma cell line. HT-1080-NT fibrosarcoma viability, CellTiter-Glo ATP luminescence, 48 h. 360,000 compounds, 1.6% hits. Potency, µM (series often up to 46.1 µM), most hits filed as cytotoxic;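 note: NT is the 2HG producing partner of a matched IDH1 knockdown line; nearly all actives have a fitted effect of over 55% in size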
#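 Read-out is CellTiter-Glo luminescence after 10 minutes at room temperature, following 48 hours' compound treatment of HT-1080-NT cells (750 cells/well, RPMI, 5% FBS, 37 degrees C).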
# IL-1B inflam inh = qHTS for Inhibitors of Inflammasome Signaling: IL-1-beta AlphaLISA Primary Screen. activity change, % at 57.5 µM. THP-1 LPS/ATP IL-1B secretion, AlphaLISA, 16 h; stronger effect = lower value. AID 743279, 2014. 360,000 compounds, 4.7% hits; in the data active = activity change below about -50%; inconclusive = mostly about -30% to -49%
#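 Secreted IL-1B measured by AlphaLISA bead assay after 16 h compound exposure of THP-1 cells; compounds (final up to 57.5 uM) added 1 h before LPS (250 ng/mL) and ATP (1.25 mM) stimulation; lower signal means less secretion.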
# TDP1 cell CPT = qHTS for Inhibitors of human tyrosyl-DNA phosphodiesterase 1 (TDP1): qHTS in cells in presence of CPT | 420,000 compounds, 12% hits | Potency, µM (titrated, usually from 46.2 µM), actives largely listed as inhibitors | chicken DT40 Tdp1-/-;hTDP1 cells + 20 nM CPT, ATP luminescence, 48 h; note: nearly all actives have a fitted effect of over 55% in size
#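 Chicken DT40 Tdp1-/- cells complemented with human TDP1, 400 cells/well, exposed to compounds plus 20 nM camptothecin for at least 48 h at 37 C; viability read as ATP content by CellTiter-Glo luminescence.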
# A number is an active result; n = inactive; u = inconclusive; x = not tested or not shown. Only some compounds are listed: those with a hit (about 19% of all), similar ones and a draw of the others. Unless noted, calls come from the whole dose curve; as a rule, active = well fitted curve in the direction sought with a large enough effect; inconclusive = small, poorly fitted or top-dose-only effect, or another doubt; inactive = no such curve, though single readings can be large; an effect the other way counts as inactive or inconclusive.
SMILES,TDP1 cell noCPT,HT1080 IDH1KD tx,HT1080-NT tox,IL-1B inflam inh,TDP1 cell CPT
Cc1ccccc1-c1cncnc1N(C)Cc1ccco1,n,x,x,x,n
Cc1cccc(NC(=O)CSCC(=O)Nc2ccc(S(=O)(=O)N3CCCC3)cc2)c1,n,n,n,n,n
CCCCOC(=O)c1ccc(NC(=O)c2cc(-c3ccccc3)on2)cc1,n,x,x,x,n
COc1ccc(NC(=O)c2nnn(Cc3nc(-c4cc(OC)c(OC)c(OC)c4)oc3C)c2C)cc1Cl,n,x,x,x,n
CC1(C(=O)O)CCCN1C(=O)c1cccc(F)c1 (configuration not stated),n,n,n,n,n
Brc1ccc2[nH]c3c(NCc4ccccn4)ncnc3c2c1,u,16µM,u,x,u
O=C(/C=C/c1ccccc1Cl)c1ccccc(=O)c1O,4.11µM,11.6µM,11.6µM,-96.7,2.91µM
CCN(CC)c1ccc(S(=O)(=O)N2CCOCC2)cc1NC(=O)CN1CCN(Cc2ccccc2)CC1,15µM,n,n,n,16µM
CC(C)N(Cc1nc(-c2ccccc2)no1)C(=O)c1ccc(Cl)cc1,18µM,n,n,n,18µM
CC(C)c1nc2sc(C(=O)O)c(N)c2c2c1CCCC2,n,n,n,n,n
CCNc1ncc2nc(-c3cc(F)cc(F)c3)c(=O)n(C)c2n1,n,x,x,x,n
Cc1ccc(S(=O)(=O)N2CCCC2C(=O)Nc2nc3c(s2)CCCC3)cc1 (configuration not stated),23µM,n,n,n,u
CCCCC(=O)Nc1nc(C)c(-c2csc(Nc3cc(Cl)ccc3OC)n2)s1,u,n,n,n,u
O=C(NCc1cccc(F)c1)c1ccc(CS(=O)c2ccccc2Cl)o1 (configuration not stated),23.1µM,x,x,x,16.4µM
O=C(N/N=C/c1cccc([N+](=O)[O-])c1O)c1cccs1,1.03µM,u,u,n,0.731µM
O=C(CCS(=O)(=O)c1cc2c3c(c1)CCN3C(=O)CC2)NCc1ccc(F)cc1,n,x,x,x,n
O=C(CCC1N=C2c3ccccc3N=C(SCc3ccc(Cl)cc3)N2C1=O)NCc1ccco1 (configuration not stated),u,n,n,u,u
CCn1c(SCC(=O)Nc2cccc(NC(=O)c3ccco3)c2)nnc1-c1cccs1,16.4µM,n,n,n,u
CCc1nc2ccc(C(=O)NCCOc3ccc(OC)cc3)cn2c1N(C)Cc1cccs1,u,u,u,-52,u
COc1cccc(-n2nnc(S(=O)(=O)c3ccc(C)cc3)c2N)c1,23µM,n,n,n,u
CC(C)(C)n1nnnc1C(c1cccnc1)N(Cc1ccccc1)Cc1cccs1 (configuration not stated),u,u,u,n,u
COc1cc(=O)n2c(c1C(=O)N(C)Cc1cscn1)CCN(C(=O)c1ccc(C)c(C)c1)CC2,n,x,x,x,n
COc1cc(/C=C/C(=O)OCC(=O)NCC2CCCO2)ccc1OCC#N (configuration not stated),n,n,n,n,n
CC(=O)c1cccc(NC(=O)C2CCCN2S(=O)(=O)c2ccccc2C(F)(F)F)c1 (configuration not stated),n,n,n,n,n
O=C(CCNS(=O)(=O)c1cccc2nonc12)Nc1ccc(F)cc1,n,x,x,x,n
SMILES,TDP1 cell noCPT,HT1080 IDH1KD tx,HT1080-NT tox,IL-1B inflam inh,TDP1 cell CPT
Cc1nc2ccc(NC(=O)c3ccccc3)cc2c(=O)n1Cc1ccc(F)cc1,13µM,u,n,n,u
Cc1ccc(C2=NN(C(=O)c3ccco3)C(O)(C(F)(F)F)C2)cc1 (configuration not stated),u,n,n,-66.1,u
O=C(CNc1cccc(C(F)(F)F)c1)N/N=C/c1ccccc1C(=O)O,n,n,n,n,n
Cc1ccc(S(=O)(=O)N2C[C@H]3C(=O)C[C@@H]4C(=O)N(c5ccccc5)C(=O)[C@@H]4[C@@H]3C[C@H]2c2cccs2)cc1,n,n,n,n,n
Cc1ccc(Nc2nc(CSc3nnc(-c4cccnc4)n3-c3ccccc3C)cs2)cc1,14.6µM,n,n,u,14.6µM
Cc1ccc2nc(SCC(=O)c3c(C)[nH]c4ccccc34)[nH]c2c1,18.4µM,n,n,u,23.1µM
CCc1nc2c(OCCOC)cccn2c1N(C)C(=O)c1ccc(C)cc1,n,n,n,n,n
Cc1[nH]n2c(=O)cc(-c3ccc([N+](=O)[O-])cc3)nc2c1-c1ccccc1,7.31µM,16.4µM,16.4µM,n,11.6µM
COc1cc2c(cc1OC)C(COc1ccc3c(C)cc(=O)oc3c1)N(C(=O)c1ccco1)CC2 (configuration not stated),21µM,n,n,n,u

# Bioassay records from PubChem.
